Pol eta inh-1: qHTS for Inhibitors of Polymerase Eta; DNA polymerase eta (Homo sapiens), Q9Y253; recombinant Pol eta, fluorescent DNA replication assay; Potency, µM (series often up to 114 µM), inactives show at the highest dose activity change, negative = inhibition, most hits filed as inhibitors; 390,000 compounds, 1.2% hits; AID 588591, 2011; also: potency is read from the fitted curve at half-maximal effect; % is scaled to controls: 0 for no effect and ±100 for the full control effect
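Pol eta at 10 nM preincubated with compounds 15 min at room temperature; reaction started with fluorescent substrate (50 nM final) and read kinetically at 0 and 10 min.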
POLI inh: qHTS for Inhibitors of Polymerase Iota; Pol iota fluorescent replication assay, 10 min; Potency, µM (doses to about 115 µM), for the others: top-dose activity, negative = inhibition, most hits filed as inhibitors; 390,000 compounds, 1% hits; AID 588590, 2011; also: potency is read from the fitted curve at half-maximal effect
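Pol iota at 10 nM preincubated 15 min with compounds at room temperature; reaction started with fluorescent substrate, 50 nM final. Fluorescence read kinetically at 0 and 10 min; buffer-only wells as negative control.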
FEN1 inhibitor: qHTS Assay for the Inhibitors of Human Flap endonuclease 1 (FEN1); P39748; Recombinant FEN1 flap cleavage, fluorescence, 15 min; Potency, µM (titrated, usually from 114 µM), for inactives: at the top dose activity change, negative = inhibition, usual class: inhibitors; 390,000 compounds, 0.35% hits; AID 588795, 2011; also: potency is read from the fitted curve at half-maximal effect; % is scaled to controls: 0 for no effect and ±100 for the full control effect; nearly all actives have a fitted effect of over 65% in size
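Potency values derive from four-parameter Hill fits of normalized qHTS data. The reaction used 10 nM FEN1 preincubated 15 min at room temperature with compound, then 50 nM DNA substrate, read at 0 and 15 min.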
Pol kappa inh-1: qHTS for Inhibitors of Polymerase Kappa; DNA polymerase kappa (Homo sapiens), Q9UBT6; 400,000 compounds, 0.53% hits; purified Pol kappa, fluorescent DNA synthesis assay, 10 min; AID 588579, 2011; Potency, µM (top dose mostly 107 µM), for inactives: at the top dose activity, negative = inhibition, hits mostly inhibitors; also: potency is read from the fitted curve at half-maximal effect; % is scaled to controls: 0 for no effect and ±100 for the full control effect
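Inhibition of 10 nM Pol kappa is measured by a fluorescent read-out at 0 and 10 min following addition of 50 nM substrate (final), with a 15-min room-temperature compound preincubation.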
POLB inh: qHTS Assay for Inhibitors of DNA Polymerase Beta | 340,000 compounds, 1.3% hits | AID 485314, 2010 | Potency, µM (highest dose often 114 µM), for inactives: top-dose activity change, negative = inhibition, usual class: inhibitors | Pol beta primer extension/strand displacement, fluorescence kinetic | P06746; also: potency is read from the fitted curve at half-maximal effect; % is scaled to controls: 0 for no effect and ±100 for the full control effect
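10 nM enzyme + cpd, 15 min RT; start with substrate 50 nM final; read 0 min and after 10 min RT. Corrected, normalized data; 4-parameter Hill curve fit.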
WRN inhibitor: qHTS for Inhibitors of WRN Helicase; 360,000 compounds, 0.46% hits; Bifunctional 3'-5' exonuclease/ATP-dependent helicase WRN (Homo sapiens), Q14191; WRN helicase unwinding, fluorescent forked duplex, kinetic; Potency, µM (series often up to 114 µM), for the others: top-dose activity change, negative = inhibition, hits mostly inhibitors; also: potency is read from the fitted curve at half-maximal effect; % is scaled to controls: 0 for no effect and ±100 for the full control effect; nearly all actives have a fitted effect of over 55% in size
Target sequence (Q14191 whole entry, looked up): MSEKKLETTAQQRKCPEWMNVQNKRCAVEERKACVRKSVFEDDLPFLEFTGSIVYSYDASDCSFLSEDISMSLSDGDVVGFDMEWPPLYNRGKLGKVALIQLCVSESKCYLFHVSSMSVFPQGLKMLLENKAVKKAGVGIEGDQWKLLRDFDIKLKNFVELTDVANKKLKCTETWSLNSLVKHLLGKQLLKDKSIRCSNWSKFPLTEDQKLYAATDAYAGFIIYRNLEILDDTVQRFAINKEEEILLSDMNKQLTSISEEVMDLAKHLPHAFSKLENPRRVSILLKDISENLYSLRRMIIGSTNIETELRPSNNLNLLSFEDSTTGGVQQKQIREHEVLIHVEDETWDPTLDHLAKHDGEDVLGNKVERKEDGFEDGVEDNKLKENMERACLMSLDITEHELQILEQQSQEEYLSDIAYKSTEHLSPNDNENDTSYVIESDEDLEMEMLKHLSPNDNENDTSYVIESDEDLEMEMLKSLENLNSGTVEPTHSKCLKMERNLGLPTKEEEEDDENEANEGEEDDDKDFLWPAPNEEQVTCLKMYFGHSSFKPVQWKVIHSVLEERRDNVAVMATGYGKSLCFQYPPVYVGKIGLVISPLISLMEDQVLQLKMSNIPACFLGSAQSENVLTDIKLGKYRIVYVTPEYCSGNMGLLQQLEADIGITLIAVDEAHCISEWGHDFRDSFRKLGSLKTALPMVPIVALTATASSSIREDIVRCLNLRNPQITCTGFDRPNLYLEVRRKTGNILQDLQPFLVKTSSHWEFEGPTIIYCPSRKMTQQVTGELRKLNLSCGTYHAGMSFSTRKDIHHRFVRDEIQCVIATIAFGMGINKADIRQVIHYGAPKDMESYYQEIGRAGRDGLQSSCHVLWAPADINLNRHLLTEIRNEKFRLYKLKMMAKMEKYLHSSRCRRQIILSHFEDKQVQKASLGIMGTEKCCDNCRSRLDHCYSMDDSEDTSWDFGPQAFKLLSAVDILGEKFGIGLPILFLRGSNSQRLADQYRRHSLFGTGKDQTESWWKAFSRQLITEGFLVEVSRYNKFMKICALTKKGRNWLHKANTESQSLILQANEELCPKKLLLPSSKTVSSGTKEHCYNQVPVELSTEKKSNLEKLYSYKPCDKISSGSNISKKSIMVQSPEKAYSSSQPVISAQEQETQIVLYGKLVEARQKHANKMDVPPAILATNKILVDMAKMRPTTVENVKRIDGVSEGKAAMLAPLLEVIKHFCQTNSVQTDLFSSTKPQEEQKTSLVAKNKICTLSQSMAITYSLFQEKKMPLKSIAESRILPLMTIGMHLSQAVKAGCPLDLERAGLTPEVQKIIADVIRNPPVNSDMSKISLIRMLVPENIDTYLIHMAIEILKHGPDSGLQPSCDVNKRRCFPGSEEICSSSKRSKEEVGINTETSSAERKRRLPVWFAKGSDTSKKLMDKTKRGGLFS
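Enzyme (20 nM final) and test compound sit together 15 min at room temperature before substrate addition. Substrate is a single-forked duplex oligonucleotide (100 nM) labelled with fluorophore and quencher, with 2 mM ATP; helicase unwinding raises red fluorescence, read kinetically.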
GALK confirm: Confirmation Assay for Inhibitors of Human Galactokinase (GALK) | shares compounds with Pol eta inh-1 | purified GALK, Kinase-Glo ATP depletion luminescence | Potency, µM (highest dose often 115 µM), for the others: top-dose activity, negative = inhibition, actives largely listed as inhibitors | 150 compounds, 70% hits
GALK redox cs: Confirmatory Assay for Inhibitors of Human Galactokinase (GALK): Phenol-HRP redox assay counterscreen. 150 compounds, 40% hits. shares compounds with Pol eta inh-1. Phenol red-HRP H2O2 redox cycling, absorbance 600 nm. Potency, µM (series often up to 115 µM), inactives show at the highest dose activity change, negative = H2O2 signal, most hits filed as inhibitors
HEK293 tox: Secondary Assay for Inhibitors of Human Galactokinase (GALK): HEK-293 Cell Viability Assay | shares compounds with Pol eta inh-1 | HEK-293 viability, ATP luminescence (CellTiter-Glo), 24/48 h | Potency, µM (highest dose often 46.1 µM), for the others: top-dose activity change, negative = cytotoxicity, hits mostly inhibitors | 170 compounds, 10% hits; also: potency is read from the fitted curve at half-maximal effect; % is scaled to controls: 0 for no effect and ±100 for the full control effect
Pol kappa inh-2: qHTS for Inhibitors of Polymerase Kappa: Confirmatory Assay for Cherry-picked Compounds | Potency, µM, hits mostly inhibitors | purified Pol-kappa, fluorescent strand-displacement substrate | 920 compounds, 76% hits | shares compounds with Pol eta inh-1 | AID 720501, 2013; also: potency is read from the fitted curve at half-maximal effect
Pol eta inh-2: qHTS for Inhibitors of Polymerase Eta: Confirmatory Assay for Cherry-picked Compounds | shares compounds with Pol eta inh-1 | Pol eta primer extension, TAMRA/BHQ fluorescence, 10 min | Potency, µM, actives largely listed as inhibitors | 2,600 compounds, 64% hits | AID 720502, 2013; also: potency is read from the fitted curve at half-maximal effect
* = called active by the depositor; ? = inconclusive; nt = no result shown; [ ] = dose if it differs, or a comment. Only some compounds are listed: those with a hit (about 2.4% of all), similar ones and a draw of the others. Calls follow the shape of the dose curve; as a rule, active = well fitted curve in the direction sought with a large enough effect; inconclusive = small, poorly fitted or top-dose-only effect, or another doubt; inactive = no such curve, though single readings can be large; an effect the other way counts as inactive or inconclusive.

SMILES	Pol eta inh-1	POLI inh	FEN1 inhibitor	Pol kappa inh-1	POLB inh	WRN inhibitor	Pol eta inh-2	others
Cc1cc(C)n2nc(C(=O)N/N=C/c3ccccc3Cl)nc2n1	0%	43%	-1%	-2%	22%	3%	nt
CC(C)(C)OC(=O)NCCCCC1=CC2=CC(=O)C(C)(O)C(=O)C2=CO1 (stereo not drawn)	20µM*	50µM*	-21%	79µM*	nt	?	60*
COc1ccc(N2Cc3cccc(C(=O)Nc4cc(C)cc(C)c4)c3C2=O)cc1	79µM*	71µM*	-16%	?	10µM*	nt	?	Pol kappa inh-2=42*
N#C/C(=C(/O)c1cc2ccccc2o1)c1nc2ccccc2s1	-27%	16%	-3%	3%	35%	-5%	nt	GALK confirm=?;GALK redox cs=-2%;HEK293 tox=-7%
O=C1NC(=Nc2ccccc2Cl)S/C1=C\c1cccc([N+](=O)[O-])c1O	?	?	?	-31%	?	-21%[11.6 µM]	?	Pol kappa inh-2=17*
CC1=N/C(=C/c2ccco2)C(=O)O1	10µM*	?	-21%	50µM*	10µM*	-10%[11.6 µM]	30*
CC(C)(C)c1ccc2c(c1)OC(C(=O)N/N=C\c1ccc(-c3cccc(C(=O)O)c3)o1)CO2 (stereo not drawn)	11µM*	?	?	?	-37%	-14%[11.6 µM]	17*
CCOC1=C/C(=C/c2c(N)n3nc(-c4ccccc4)sc3nc2=O)C=CC1=O	28µM*	?	-29%	?	35µM*	?	?
O=C(c1ccc2c(c1)N(Cc1cccc(F)c1)C(=O)c1ccccc1S2)N1CCCC1	79µM*	79µM*	6%	2%[60.1 µM]	40µM*	nt	?	Pol kappa inh-2=?
CC(C)C(CCNC(=O)CC(Cc1ccccc1)c1ccco1)c1ccco1 (stereo not drawn)	79µM*	?	-17%	?	32µM*	-12%[11.6 µM]	85*	Pol kappa inh-2=53*
Cc1cc(C)cc(OCc2cc(=O)n3c(-c4ccccc4)csc3n2)c1	?	?	-6%	?	13µM*	nt	?	Pol kappa inh-2=?
C=CCn1c(N)c(C(=O)NCc2ccco2)sc1=S	-15%	-8%[58.9 µM]	-10%	-12%	-7%	3%	nt
Cc1ccc(CCNC(=O)c2c(C)oc3ncnc(N4CCOCC4)c23)cc1	-15%	-7%	0%	0%	20%	nt	nt
O=C(C[n+]1ccncc1)c1cccc([N+](=O)[O-])c1	nt	-19%	18%	0%	nt	nt	nt
Cc1ccc(NC(=O)Cn2c(=O)n(Cc3nc(-c4ccccc4)no3)c(=O)c3ccccc32)c(C)c1	-13%	11%	-10%	-4%	-4%	nt	nt
CCN(CC)S(=O)(=O)c1ccc2c(c1)nc(CN(C)C(=O)Nc1ccc(C)c(Cl)c1)n2C	-9%	1%	11%	-18%[60.1 µM]	-5%	nt	nt
S=c1[nH]nc(-c2cc(-c3ccccc3)n[nH]2)n1/N=C/c1cccc(Cl)c1	40µM*	25µM*	?	?	7.1µM*	50µM*	27*
COc1cccc(CNC(=O)c2nnn(CC(=O)Nc3ccc4c(c3)OCO4)c2N)c1	-4%	-11%	-27%	-9%	?	-5%	nt
Cc1ccc(S(=O)(=O)N2[C@@H](c3cccc(Cl)c3)C(C(=O)O)=CC[C@H]2c2ccc(C(C)C)cc2)cc1	89µM*	?	-9%	?	nt	-4%[11.6 µM]	nt	Pol kappa inh-2=?
Cc1cc(C)cc(NC(=O)Cn2nnc(C(=O)Nc3cc(C)cc(C)c3)c2N)c1	-14%	19%	6%	4%	26%	nt	nt
O=C1c2cccc3c([N+](=O)[O-])ccc(c23)C(=O)N1Cc1cccnc1	?	?	?	-10%	16µM*	-13%	?
O=C(O)c1cc(N/N=C2/CC(c3ccccc3)Oc3ccccc32)ccc1Cl (stereo not drawn)	20µM*	?	-18%	?	40µM*	?	60*
N=C1/C(=C/c2cccs2)C(=O)N=C2SN=C(SCc3ccccc3)N12	25µM*	?	?	-4%	?	?	nt	GALK confirm=42µM*;GALK redox cs=1%;HEK293 tox=-7%
Cc1ccc(S(=O)(=O)Nc2ccccc2C(=O)Nc2nc(-c3ccc(F)cc3)cs2)cc1	89µM*	?	0%	?	9%	?	?
CCCc1ccc(/C=C2\C(=O)c3ccccc3C(O)=C2C(=O)OCC)cc1	nt	nt	nt	nt	2%	nt	nt
Cc1c(C(=O)N(C)c2cccc(C(F)(F)F)c2)sc2nc3n(c(=O)c12)CCCCC3	-20%	?	16%	-5%	-6%	nt	nt
CCOc1ccc(OCc2ccc(C(=O)O)o2)cc1	13µM*	-15%	-10%	-5%	14µM*	-15%[11.6 µM]	60*
Cc1cccc(NC(=O)c2c(NC(=O)C(F)(F)F)sc3c2CCCCC3)c1	45µM*	?	?	-21%	?	nt	nt	Pol kappa inh-2=67*

Compound activity: PubChem, National Center for Advancing Translational Sciences (NCATS)
